According to PubChem BioAssay (NCI):
Compounds without any hit were thinned out: in the full panel of roughly 83,000, 20% have a hit.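 Single-dose data. Exposure time 48 hours. Values below 10 considered active.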 Unmarked numbers belong to inactive results. Active and inactive are the calls of the source.

Legend:
Experiment in all cases: NCI-60 one-dose screen, 48 h (100 = growth as untreated, 0 = no growth, -100 = all killed)
Conditions in all cases: 10 µM unless noted
RPMI-8226 leukemia = test system: RPMI-8226 leukemia
OVCAR-8 ovarian = test system: OVCAR-8 ovarian
OVCAR-5 ovarian = test system: OVCAR-5 ovarian
OVCAR-4 ovarian = test system: OVCAR-4 ovarian
SK-OV-3 ovarian = test system: SK-OV-3 ovarian
IGROV1 ovarian = test system: IGROV1 ovarian
OVCAR-3 ovarian = test system: OVCAR-3 ovarian
HS 578T breast = test system: HS 578T breast
NCI/ADR-RES ovarian = test system: NCI/ADR-RES ovarian
T-47D breast = test system: T-47D breast
BT-549 breast = test system: BT-549 breast
MDA-MB-435 melanoma = test system: MDA-MB-435 melanoma
SW-620 colon = test system: SW-620 colon
MCF7 breast = test system: MCF7 breast
HCT-116 colon = test system: HCT-116 colon
HCC-2998 colon = test system: HCC-2998 colon
KM12 colon = test system: KM12 colon
SR leukemia = test system: SR leukemia

Structure (SMILES)	growth (RPMI-8226 leukemia)	growth (OVCAR-8 ovarian) [%]	growth (OVCAR-5 ovarian)	growth (OVCAR-4 ovarian)	growth (SK-OV-3 ovarian) [%]	growth (IGROV1 ovarian)	growth (OVCAR-3 ovarian)	growth (HS 578T breast)	growth (NCI/ADR-RES ovarian)	growth (T-47D breast)	growth (BT-549 breast)	growth (MDA-MB-435 melanoma)	growth (SW-620 colon)	growth (MCF7 breast)	growth (HCT-116 colon)	growth (HCC-2998 colon)	growth (KM12 colon)	growth (SR leukemia)
COc1ccccc1/C=C1\COc2ccc(-c3ccccc3)cc2C1=O	-37.3% (active)	36.1	104%	76.1%	50.7	56.6%	-29% (active)	38.9%	-45.6% (active)	14%	12%	-45% (active)	16.8%	-9.07% (active)	5.64% (active)	51.6%	-32% (active)	
COc1cc(C2CC(c3cccc(Nc4ccncc4)c3)=NN2C(C)=O)cc(OC)c1OC (configuration not stated)	94.4%	97	98.9%	83.8%	90.6	89.2%	96.3%	86%	97.9%	85.2%	103%	18.1%	87.8%	72.6%	71.2%	95.1%	69.5%	
Nc1nnc(C(=O)c2cnc3n(c2=O)CCCCC3)s1		105	104%	111%	101	110%	102%	99.7%	94.7%	98.5%	108%		100%	98.8%		106%	105%	107%
CC(=O)c1c[nH]c2ccc(-c3ccnc(Nc4ccc(NC(=O)c5cccc(F)c5)c(CN5CCOCC5)c4)n3)cc12	-25.9% (active)		-4.49% (active)		17.8	1.06% (active)	-8.81% (active)	-20.1% (active)	1.76% (active)	-5.6% (active)	-7.43% (active)		0.335% (active)	-0.0693% (active)	2.26% (active)	1.41% (active)	-7.43% (active)	4.05% (active)
O=C(O)C(/C=C/c1ccco1)=N\Nc1nc(-c2ccc(Cl)cc2)cs1		36.6	98.9%	43.1%	70.9	-10% (active)	-4.27% (active)	77.3%	12.5%		63.8%	45.7%	71.5%	71.9%	26.3%	49%	62.2%	41.5%
NC(=O)c1cccc(-n2ccc3cc(NC(=O)Nc4cc(C(F)(F)F)cc(C(F)(F)F)c4)ccc32)n1		37.2	72.4%	44%	73.7	29.8%	39.1%	38.6%	41.8%	44.7%	74.4%	50.5%	73.7%	27.2%	38%	88.2%	11.7%	44.3%
Nc1nnc2cc(Cl)ccc2n1	68.9%	105	105%	111%	96.5	96.3%	145%	86.4%	96.3%	93.1%	114%	106%	96.5%	88.7%	101%	110%	97%	
Cc1n[nH]c(C)c1-c1c(C)n[nH]c1C		12.4	2.14% (active)	-17.5% (active)	46.8	5.52% (active)	-53.4% (active)	-8.48% (active)	9.39% (active)	18.7%	2.96% (active)	-35.9% (active)	-26.1% (active)	10.3%	-44.1% (active)	4.99% (active)	-19.3% (active)	-6.74% (active)
NS(=O)(=O)c1cccc(NC(=O)C(=O)C2C(=O)Nc3ccccc32)c1 (configuration not stated)	47.7%	106	96%	102%	106	76.4%	96.6%	101%	97.5%	112%	109%	96.8%	94.5%	109%	93.3%	104%	103%	
Cc1cc(C)n(Nc2nc3ccccc3[nH]c2=O)c(=O)c1C#N		97.7	99.7%	93.4%	96.9	94.8%	101%	92.7%	101%	86%	106%	103%	98.5%	82.6%	96.1%	103%	92.9%	82.5%
Cc1ccccc1CNc1ccc(N2CCOCC2)cc1	110%	96.3	103%	87.7%	131	108%	101%	108%	99.2%	106%	102%	102%	98%	102%	104%	105%	100%	
C#CCn1cc(C=C2C(=O)NC(=S)NC2=O)c2cc(Cl)ccc21	-14.9% (active)	12.1	56.9%	56.1%	81.7	-40.6% (active)	-36.4% (active)	-0.874% (active)	19.5%	76.6%	24.6%	15%	-27.5% (active)	10.6%	2.51% (active)	-4.98% (active)	14.4%	
c1ccc(Cn2nc3c(c2-c2ccccc2)-c2oncc2CC3)cc1		86.8	107%	87.5%	115	110%	106%		84.1%	80.9%	88%	89.2%	106%	82.5%	94.2%	97.8%	99.6%	72.4%
CN1C(=O)N(C)C2NC(N/N=C/c3ccccc3)=NC21 (configuration not stated)	138%	102	98.3%	103%	115	102%	106%	94.7%	104%	90.6%	100%	99.6%	102%	98.2%	95.6%	103%	108%	
COc1ccc(-c2c(-c3ccccc3)noc2N)cc1OC		100	117%	113%	107	113%	117%	148%	104%	99.6%	105%		118%	91.2%	100%	110%	94.7%	76.6%
CCOC(=O)c1cnc2c(cnn2CC)c1NN=C(C)C		98.9	80.3%	96.2%	98.5	9.1% (active)	104%	94.5%	83.3%	87.7%	91%	108%	104%	88.7%	86.5%	94.9%	96.5%	65.9%
CCN1C(=O)N(CC)C2C1NN=c1s/c(=C3\C(=O)Nc4ccccc43)c(=O)n12 (configuration not stated)	36.9%	31.6	50.6%	51.1%	18.4	35.2%	-12.8% (active)	13.2%	42%	15.6%	59.8%	-27.3% (active)	26.1%	28.7%	14.2%	31.8%	15.1%	
